We go through 13 molecules from PubChem BioAssay (NCI).

SMILES strings stand for the structures. About 83,000 compounds went through this panel and 20% of them were active in at least one assay; those are over-represented in the sample as a whole.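 Activity criterion: percent growth below 10, measured after cells in 96-well plates were exposed to a single compound concentration for 48 hours.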 Values without a mark were called inactive. Activity calls are given as the source filed them.

Some test systems named below: HCT-15 colon; HT29 colon; SNB-75 CNS; SNB-19 CNS; U251 CNS; PC-3 prostate; SK-MEL-5 melanoma; UACC-62 melanoma; LOX IMVI melanoma; SK-MEL-28 melanoma.
Common to all, as to test: NCI-60 one-dose screen, 48 h (100 = growth as untreated, 0 = no growth, -100 = all killed)
Conditions in all cases: 10 µM unless noted

Take `CC(=O)Cc1nsc(NC(=O)c2cc(-c3cc(Cl)ccc3Cl)oc2C)n1`: the growth in the assay on HCT-15 colon is 103%; with HT29 colon, 107%; in the assay with SNB-75 CNS it was 94.7%; in the assay on SNB-19 CNS, 102%; in the assay with U251 CNS, 97.4%; with PC-3 prostate, 96.8%. Also, the growth with SK-MEL-5 melanoma is 99.1%; in the assay on UACC-62 melanoma, 95%; with LOX IMVI melanoma, 96.3%; in the assay on SK-MEL-28 melanoma, 108%.
Turning to `O=C1OCC2=C1C(c1cccc(F)c1)c1cc3c(cc1N2CCO)CCC3` (stereo not given), the growth is 7.86% (active) with HCT-15 colon; 5% (active) in the assay on HT29 colon; 29.6% in the assay with SNB-75 CNS; 23.9% in the assay with SNB-19 CNS; 14.3% in the assay on U251 CNS; 24.2% with PC-3 prostate. Besides, the growth in the assay with SK-MEL-5 melanoma is -1.4% (active); with UACC-62 melanoma it was 42%; with LOX IMVI melanoma, 16.2%; in the assay on SK-MEL-28 melanoma, 54.7%.
On to `CC(C)=CC(=O)C1C(=O)c2ccccc2C1=O`, for which the growth was 95% with HCT-15 colon; 111% with HT29 colon; 90% with SNB-75 CNS; 94.7% in the assay on SNB-19 CNS; 95.1% with U251 CNS; 100% in the assay with PC-3 prostate. Besides, the growth in the assay with SK-MEL-5 melanoma is 99.2%; in the assay on UACC-62 melanoma, 94.3%; in the assay with LOX IMVI melanoma, 96.8%; with SK-MEL-28 melanoma it was 108%.
Turning to `CC/C(=C(/c1ccc(Cl)cc1)c1ccc(OCCCN(C)C)cc1)c1ccc(OC)cc1`, the growth in the assay on HCT-15 colon is 12.8%; with HT29 colon, 1.68% (active); in the assay on SNB-75 CNS, 81%; in the assay with SNB-19 CNS, 82.8%; with U251 CNS, 6.12% (active); in the assay with PC-3 prostate, 49.3%. Also, the growth is 63.4% with SK-MEL-5 melanoma, 104% with UACC-62 melanoma, 16.6% with LOX IMVI melanoma and 76.6% in the assay on SK-MEL-28 melanoma.
For `COc1ccc(-c2cc(-c3ccc(N(C)C)cc3)nc(NC(=O)c3cccnc3)n2)cc1`, the growth was 95% with HCT-15 colon; 108% with HT29 colon; 99% in the assay with SNB-75 CNS; 93.2% with SNB-19 CNS; 98.9% in the assay on U251 CNS; 90.3% in the assay on PC-3 prostate. For the same molecule, the growth in the assay on SK-MEL-5 melanoma was 97.1%; with UACC-62 melanoma, 95.1%; in the assay with LOX IMVI melanoma it was 97.1%; in the assay on SK-MEL-28 melanoma, 106%.
For `Cc1c(CC(=O)Nc2ccccc2)nnn1-c1ccccc1`, the growth was 101% in the assay with HCT-15 colon; 111% with HT29 colon; 104% in the assay with SNB-75 CNS; 102% in the assay on SNB-19 CNS; 102% with U251 CNS; 104% in the assay with PC-3 prostate. The growth in the assay with SK-MEL-5 melanoma was 101%; with UACC-62 melanoma, 97.7%; in the assay on LOX IMVI melanoma, 97.7%; in the assay on SK-MEL-28 melanoma, 112%.
On to `C#CCOC(=O)C(N)CSSCC(N)C(=O)O` (stereo not given), for which the growth with HCT-15 colon is 108%; in the assay with HT29 colon, 102%; with SNB-75 CNS it was 76.1%; with SNB-19 CNS it was 103%; with U251 CNS, 105%; in the assay on PC-3 prostate it was 91.6%. Also, the growth in the assay on SK-MEL-5 melanoma was 105%; with UACC-62 melanoma it was 98%; in the assay on LOX IMVI melanoma it was 98.7%; in the assay on SK-MEL-28 melanoma it was 96.4%.
For the molecule `O=C(Nc1cccc(Cl)c1)Oc1c(Cl)c(Cl)c(Cl)c(Cl)c1Cl`, the growth is 100% in the assay with HCT-15 colon; 96.3% in the assay on HT29 colon; 76.2% in the assay with SNB-75 CNS; 99.1% in the assay with SNB-19 CNS; 102% in the assay on U251 CNS; 86.9% with PC-3 prostate. Further, the growth in the assay on SK-MEL-5 melanoma was 90.6%; with UACC-62 melanoma it was 90%; in the assay on LOX IMVI melanoma, 95.9%; with SK-MEL-28 melanoma, 109%.
For the molecule `COC(=O)c1c(C)nc(C)c2c1C(=O)C(Br)=C(NCCCCO)C2=O`, the growth in the assay with HCT-15 colon was 49.8%; in the assay on HT29 colon, 19.5%; with SNB-75 CNS, 97.7%; in the assay with SNB-19 CNS, 75.3%; in the assay on U251 CNS it was 72.1%; in the assay with PC-3 prostate, 62.5%. Moreover, the growth with SK-MEL-5 melanoma is -53.4% (active); with UACC-62 melanoma, 44.2%; in the assay on LOX IMVI melanoma, 50.2%; in the assay on SK-MEL-28 melanoma, 102%.
In the case of `Cc1cccc(CN(Nc2ccccc2)c2ccccc2)n1`, the growth with HCT-15 colon was 92.1%; in the assay with HT29 colon, 96.3%; with SNB-75 CNS, 93.1%; in the assay with SNB-19 CNS it was 106%; with U251 CNS it was 91.4%; with PC-3 prostate, 85.7%. The growth is 97.9% in the assay with SK-MEL-5 melanoma, 96.3% with UACC-62 melanoma, 98.5% in the assay with LOX IMVI melanoma and 98.7% with SK-MEL-28 melanoma.
On to `Nc1ncc(-c2ccc3ncnc(N4CCc5cc(F)c(Cl)cc54)c3c2)cc1C(F)(F)F`, for which the growth was 17.9% in the assay with HCT-15 colon; 20.4% in the assay with HT29 colon; -14.3% (active) with SNB-75 CNS; 46.1% in the assay with SNB-19 CNS; 47.8% in the assay with U251 CNS; 25.2% in the assay with PC-3 prostate. Besides, the growth in the assay with SK-MEL-5 melanoma was 37.8%; in the assay on UACC-62 melanoma, 20.4%; in the assay with LOX IMVI melanoma it was 12.7%; with SK-MEL-28 melanoma it was 38.3%.
As to `COc1ccc(S(=O)(=O)N(C)c2oc(-c3ccc(Cl)cc3)nc2C#N)cc1`, the growth with HCT-15 colon was 44.3%; in the assay with HT29 colon, 65.9%; with SNB-75 CNS, 65.1%; in the assay with SNB-19 CNS, 81%; in the assay with U251 CNS, 81.1%; with PC-3 prostate, 87.4%. For the same molecule, the growth was 86.1% in the assay with SK-MEL-5 melanoma, 59.1% in the assay on UACC-62 melanoma, 71.9% in the assay with LOX IMVI melanoma and 84.4% in the assay on SK-MEL-28 melanoma.
With `C=C(CNCCc1ccc(O)cc1)[C@@H]1CC[C@]2(CO)CC[C@]3(C)[C@H](CC[C@@H]4[C@@]5(C)CCC(N)C(C)(C)[C@@H]5CC[C@]43C)[C@@H]12` (stereo not given in full), the growth in the assay with HCT-15 colon was -79.3% (active); in the assay on HT29 colon it was -49.9% (active); with SNB-75 CNS, -97.8% (active); with SNB-19 CNS, -86.1% (active); in the assay on U251 CNS, -84.4% (active); in the assay with PC-3 prostate it was -75.3% (active). For the same molecule, the growth in the assay with SK-MEL-5 melanoma was -95.2% (active); in the assay on UACC-62 melanoma, -86.7% (active); in the assay with LOX IMVI melanoma it was -86.7% (active); with SK-MEL-28 melanoma it was -90.5% (active).
